Data on eight compounds can be found in PubChem BioAssay (NCATS).

Values joined by “and” are separate entries in the source; they are usually repeats but may differ in a detail not shown here. Equal values may be shown once. Inconclusive results are not listed. Active and inactive are the calls of the source. Unless noted, calls come from the whole dose curve; as a rule, active = well fitted curve in the direction sought with a large enough effect; inconclusive = small, poorly fitted or top-dose-only effect, or another doubt; inactive = no such curve, though single readings can be large; an effect the other way counts as inactive or inconclusive.

In experiment [1] the target is Ferritin light chain (Equus caballus) (UniProt P02791). As to the kind of experiment: qHTS Validation Assay for Identification of Novel General Anesthetics (AID 2323). Note: series mostly up to about 77 µM. The essentials:
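Normalized fluorescence response, scaled between free 1-AMA and 1-AMA/apoferritin complex, fitted to a four-parameter Hill equation for concentration-effect values. Binding mix: 10 uM horse-spleen apoferritin, 50% saturated 1-AMA in PBS; read 380/535 nm after 10 min.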

For experiment [2], the target named is ATP-dependent DNA helicase Q1 (Homo sapiens) (UniProt P46063). As to the kind of experiment: qHTS Validation Assay for Inhibitors of RecQ-Like Dna Helicase 1 (RECQ1) (AID 2353). An outline of the steps:
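50 nM RECQ1T1 preincubated 15 min with compound in Tris pH 8.0 buffer with MgCl2, DTT, Tween-20 and 2.5 ug/ml poly(dI-dC); started with 200 nM TAMRA/BHQ-2 forked duplex and 2 mM ATP. Unwinding read as fluorescence (525/598 nm), two reads 2 h apart.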

A short description of experiment [3]: Cytometric Cell-Based qHTS for Inhibitors of the mTORC1 Signaling Pathway in MEF (Tsc2-/-, p53-/-) Cells (AID 2660).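 Note: percent of cells above a phospho-rpS6 to PI ratio cutoff in each well; series mostly up to about 38 µM.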 The essentials:
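Tsc2-/-, p53-/- MEFs (empty vector) exposed to compound 24 h at 37 C, fixed, stained with Alexa-488 anti-phospho-rpS6 Ser235/236 and propidium iodide. Acumen laser scanning; phospho-S6/PI ratio thresholded against 7.5 nM rapamycin, reported as % positive cells.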

The nature of experiment [4]: High Content Imaging Cell-Based qHTS for Inhibitors of the mTORC1 Signaling Pathway in MEF (Tsc2-/-, p53-/-) Cells (AID 2666).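 Note: percent of cells scored positive for phospho-rpS6 Ser235/236 immunostaining by imaging.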 An outline of the steps: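 Cells were plated, dosed with compound after 24 hrs, and incubated another 24 hrs at 37 degree Celsius. Fixed cells were immunostained for phospho-rpS6 Ser235/236 and counterstained, and the normalized signal was scored as % active cells against rapamycin and DMSO controls.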

The nature of experiment [5]: Cytometry Cell-Based qHTS for Inhibitors of the mTORC1 Signaling Pathway in MEF cells (AID 2668).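 Note: Tsc2-/- p53-/- mouse embryonic fibroblasts stably re-expressing wild-type Tsc2; percent cells positive for phospho-rpS6 Ser235/236 relative to propidium iodide stain; series mostly up to about 38 µM.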 An outline of the steps: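 In MEFs grown in DMEM + 10% FBS, a 24 hrs compound exposure preceded imaging of phospho-rpS6 Ser235/236 by laser-scanning cytometry.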
A short description of experiment [6]: Validation screen for small molecules that induce DNA re-replication in MCF 10A normal breast cells (AID 463097). Note: nearly all actives have a fitted effect of over 60% in size. An outline of the steps:
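Following 48 hr compound incubation (37 C, 5% CO2), MCF 10A cells receive Hoechst for 40 min at 37 C. Nuclei are then scanned (excitation 405 nm, emission 500-530 nm) for total fluorescence intensity.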

The target in experiment [7] is Ubiquitin carboxyl-terminal hydrolase 2 (Homo sapiens) (UniProt O75604). Put plainly: qHTS Validation Assay for Inhibitors of Ubiquitin-specific Protease USP2a Using CHOP2 as the Reporter (AID 463106). The essentials: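 10nM USP2 core + cpd, 30min RT; add 25nM Ub-CHOP2/25nM substrate; 60min RT; FI 485/531nm. Buffer Tris pH 8.0, CaCl2, BME, CHAPS. Norm. to NEM = 100% inhibition; time-zero read flags fluorescent artifacts.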

The target in experiment [8] is DNA polymerase III PolC-type (Bacillus subtilis (strain 168)) (UniProt P13267). As to the kind of experiment: qHTS Validation Assay for the Inhibitors of DNA Replication in Gram-Positive Bacteria (AID 485295).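 Note: reconstituted holoenzyme with PolC plus beta clamp SSB and primase; PicoGreen fluorescence of double-stranded DNA made on primed circular M13 template; series mostly up to about 57 µM.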 An outline of the steps:
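Inhibition of DNA synthesis by the reconstituted PolC holoenzyme, monitored through PicoGreen staining of dsDNA formed from ssM13Gori, dNTPs and NTPs, with compound preincubation and room-temperature reaction.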

The target in experiment [9] is Tumor susceptibility gene 101 protein (Homo sapiens) (UniProt Q99816). Put plainly: qHTS Validation Assay for Iinhibitors of HIV-1 Budding by Blocking the Interaction of PTAP/TSG101 (AID 485342; calls by dose curve). The essentials: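 Compound wells held the Tsg101 binding domain (10 uM) and a FITC-conjugated PTAP peptide (50 nM) in buffer at pH 7.5 containing 0.15 M NaCl and 0.01% Tween 20; polarization was recorded after 20 min, r.t.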

Experiment [10] can be described thus: qHTS Validation Assay to Find Inhibitors of Chronic Active B-Cell Receptor Signaling (AID 485345; active = well fitted curve in the direction sought with a large enough effect in the main read-out, with a control signal flat, not every such curve was filed as active). An outline of the steps: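 Read-out: ratio of filter-corrected green (IkappaBalpha fusion) to red (native) luciferase signal in doxycycline-induced TMD8 cells after 4 h at 37C. Titration spanned 46 uM–3 nM; Data were normalised to basal cells and 10 uM MG-132 wells.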

Experiment [11] deals with Beta-2 adrenergic receptor (Homo sapiens) (UniProt P07550). Put plainly: qHTS validation assay of beta-arrestin-biased ligands of beta2-adrenergic receptor (AID 485366). The essentials: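 Tango cells expressing recombinant beta2-AR and beta-arrestin with tTA-driven luciferase, in DMEM with 1% FBS. Compounds were titrated up to 46 microM for 18 hr at 37 degrees C. Luminescence was read 15 min after substrate; curves were fitted and class-assigned.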

Experiment [12] in a line: Quantitative high throughput screen for delayed death inhibitors of the malarial parasite plastid, 96 hour incubation (AID 488745).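 Note: luciferase-expressing P. falciparum in erythrocytes at 2% hematocrit and 0.1% parasitemia; series mostly up to about 29 µM; nearly all actives have a fitted effect of over 70% in size.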 The essentials: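 Infected erythrocytes were added to compound in Albumax-supplemented RPMI 1640 at 0.1% parasitemia and 2% hematocrit (final), incubated 96 h at 37 C under 5% CO2, then luciferase reagent was added and luminescence measured.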

The nature of experiment [13]: Quantitative high throughput screen for delayed death inhibitors of the malarial parasite plastid, 48 hour incubation (AID 488752). Note: nearly all actives have a fitted effect of over 65% in size. The essentials: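 Readout is firefly luciferase luminescence from a reporter integrated into the parasite genome, with lower signal taken as inhibited growth. Infected red cells (0.1% parasitemia, 2% hematocrit final) are cultured with compound for one 48 h cycle at 37 C.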

Experiment [14] addresses Thioredoxin reductase 1, cytoplasmic (Rattus norvegicus) (UniProt O89049). As to the kind of experiment: qHTS Assay for Substrates of Mammalian Selenoprotein Thioredoxin Reductase 1 (TrxR1) (AID 488772).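 Note: NADPH fluorescence in the first read after selenite addition and not the 8 min delta; series mostly up to about 57 µM; a drop in NADPH fluorescence below the no-compound background marks a TrxR1 substrate.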 The essentials: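 Quantitative HTS in Tris-HCl buffer at pH 7.5 with EDTA and Tween-20, using rat TrxR1, 400 uM NADPH and 400 uM selenite (final). A fall in initial NADPH fluorescence relative to background marked substrate behaviour.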

Experiment [15] has as its target Flap endonuclease 1 (Homo sapiens) (UniProt P39748). Put plainly: qHTS Validation Assay for the Inhibitors of Human Flap endonuclease 1 (FEN1) (AID 488816). The essentials: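 Readings taken at 0 and 15 min after starting the reaction with 50 nM (final) substrate supplied the signal. Compounds had first sat with 10 nM FEN1 reagent for 15 min at room temperature. Values come from Hill-equation concentration-response fits.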

Experiment [16] deals with M-phase phosphoprotein 8 (Homo sapiens) (UniProt Q99549). As to the kind of experiment: qHTS Validation Assay for Inhibitors for MPP8 Chromodomain Interactions with Methylated Histone Tails (AID 488949). Note: nearly all actives have a fitted effect of over 55% in size. Note: potency is the fitted concentration of half-maximal effect. An outline of the steps: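 Chemiluminescent proximity assay: histidine-tag capture via nickel acceptor beads, biotin peptide via streptavidin donor beads. Protein and peptide each at 50 nM, pH 7.4, with 30 min incubations at room temperature for complex formation, compound exposure and bead binding.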

The target in experiment [17] is RecQ-like DNA helicase BLM (Homo sapiens) (UniProt P54132). Put plainly: qHTS Validation Assay for Inhibitors of Bloom's syndrome helicase (BLM) (AID 2364). The essentials:
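Forked 20-bp duplex substrate (200 nM, TAMRA/BHQ-2) plus 2 mM ATP added after 15 min compound preincubation with 50 nM enzyme, pH 8.0, poly(dI-dC) 2.5 ug/ml. Strand separation followed by fluorescence (525/598 nm) over 2 h, normalized to enzyme-free and DMSO controls.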

Experiment [18] addresses Thioredoxin reductase 1, cytoplasmic (Rattus norvegicus) (UniProt O89049). Put plainly: qHTS Assay for Inhibitors of Mammalian Selenoprotein Thioredoxin Reductase 1 (TrxR1) (AID 488773).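 Note: drop in NADPH fluorescence over an 8 min run after selenite addition; series mostly up to about 57 µM; nearly all actives have a fitted effect of over 40% in size.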 The conditions noted are these: Potency: inhibition. The essentials: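 Steps: enzyme (90 nM) plus NADPH (400 uM final), 5 min at ~22 deg C; compound added, 15 min; selenite (400 uM final) added; fluorescence followed for 8 min. Concentration-response curves derived from the normalized delta values.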

A short description of experiment [19]: High Content Imaging Cell-Based qHTS for Inhibitors of the mTORC1 Signaling Pathway in MEF Cells (AID 2667).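 Note: Tsc2-/- p53-/- MEFs stably re-expressing wild-type Tsc2 exposed 24 h; series mostly up to about 38 µM.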 An outline of the steps: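 Immunofluorescence for rpS6 phosphorylation in MEFs of Tsc2-/-, p53-/- background rescued with WT Tsc2. Compound exposure lasted 24 hrs. Inhibition was scored against rapamycin-treated control wells.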
Experiment [20] addresses ATP-dependent 6-phosphofructokinase (Trypanosoma brucei brucei) (UniProt O15648). As to the kind of experiment: qHTS Validation Assay to Find Inhibitors of T. brucei phosphofructokinase (AID 485368). An outline of the steps:
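Activity was read as ADP production by luminescence (ADP-Glo) after 45 min at room temperature. The enzyme was 1.25nM PFK in 0.1M TEA pH 8.0 with 0.5 mM F6P, 0.1mM ATP and 5 mM MgCl2. Compounds were titrated up to 57 uM and % activity normalized to no-enzyme and full-enzyme controls.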

Chain of ATP-dependent 6-phosphofructokinase (Trypanosoma brucei brucei) (O15648 whole entry, looked up): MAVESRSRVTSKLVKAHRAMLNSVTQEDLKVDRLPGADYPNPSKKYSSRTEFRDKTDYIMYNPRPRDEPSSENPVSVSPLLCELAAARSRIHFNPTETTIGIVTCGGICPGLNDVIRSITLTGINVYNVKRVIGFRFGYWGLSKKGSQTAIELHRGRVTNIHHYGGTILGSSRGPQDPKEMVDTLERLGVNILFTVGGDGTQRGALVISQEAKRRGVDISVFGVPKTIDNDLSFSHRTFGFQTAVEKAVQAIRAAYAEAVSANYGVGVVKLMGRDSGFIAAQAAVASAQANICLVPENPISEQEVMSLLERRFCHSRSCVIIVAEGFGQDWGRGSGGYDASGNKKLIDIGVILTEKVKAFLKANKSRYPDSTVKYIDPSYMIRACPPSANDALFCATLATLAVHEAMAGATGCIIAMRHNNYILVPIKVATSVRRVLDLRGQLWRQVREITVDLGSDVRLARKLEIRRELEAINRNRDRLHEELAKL
Chain of ATP-dependent DNA helicase Q1 (Homo sapiens) (P46063 whole entry, looked up): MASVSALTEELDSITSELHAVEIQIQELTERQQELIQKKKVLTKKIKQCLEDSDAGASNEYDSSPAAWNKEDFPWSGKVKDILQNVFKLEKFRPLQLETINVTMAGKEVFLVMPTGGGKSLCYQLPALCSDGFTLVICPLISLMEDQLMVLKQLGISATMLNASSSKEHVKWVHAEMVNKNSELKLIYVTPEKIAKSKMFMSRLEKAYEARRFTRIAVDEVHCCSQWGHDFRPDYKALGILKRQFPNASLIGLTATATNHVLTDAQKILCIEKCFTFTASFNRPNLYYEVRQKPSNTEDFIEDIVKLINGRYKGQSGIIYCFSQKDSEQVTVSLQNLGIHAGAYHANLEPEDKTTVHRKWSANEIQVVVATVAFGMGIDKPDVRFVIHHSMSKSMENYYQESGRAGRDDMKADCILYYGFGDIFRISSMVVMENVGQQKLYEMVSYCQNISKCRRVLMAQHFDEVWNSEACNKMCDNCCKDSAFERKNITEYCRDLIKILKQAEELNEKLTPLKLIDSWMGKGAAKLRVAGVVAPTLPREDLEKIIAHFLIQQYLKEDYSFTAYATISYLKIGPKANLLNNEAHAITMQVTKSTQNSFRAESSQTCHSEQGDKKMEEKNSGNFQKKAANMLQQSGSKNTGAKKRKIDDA
Chain of Thioredoxin reductase 1, cytoplasmic (Rattus norvegicus) (O89049 whole entry, looked up): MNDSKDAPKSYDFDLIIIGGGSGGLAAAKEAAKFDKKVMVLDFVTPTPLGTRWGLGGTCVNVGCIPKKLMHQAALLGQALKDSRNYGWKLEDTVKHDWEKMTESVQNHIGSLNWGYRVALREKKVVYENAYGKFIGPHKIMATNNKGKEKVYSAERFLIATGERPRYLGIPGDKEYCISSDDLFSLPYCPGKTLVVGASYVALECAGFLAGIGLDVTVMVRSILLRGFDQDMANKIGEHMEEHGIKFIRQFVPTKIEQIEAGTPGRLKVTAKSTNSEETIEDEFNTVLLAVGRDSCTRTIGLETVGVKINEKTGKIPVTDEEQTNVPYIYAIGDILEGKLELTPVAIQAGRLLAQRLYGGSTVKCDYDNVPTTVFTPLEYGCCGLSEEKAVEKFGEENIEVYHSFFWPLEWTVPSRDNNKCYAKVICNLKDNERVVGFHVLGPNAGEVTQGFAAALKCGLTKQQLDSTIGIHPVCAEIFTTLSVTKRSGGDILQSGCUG
Chain of Beta-2 adrenergic receptor (Homo sapiens) (P07550 whole entry, looked up): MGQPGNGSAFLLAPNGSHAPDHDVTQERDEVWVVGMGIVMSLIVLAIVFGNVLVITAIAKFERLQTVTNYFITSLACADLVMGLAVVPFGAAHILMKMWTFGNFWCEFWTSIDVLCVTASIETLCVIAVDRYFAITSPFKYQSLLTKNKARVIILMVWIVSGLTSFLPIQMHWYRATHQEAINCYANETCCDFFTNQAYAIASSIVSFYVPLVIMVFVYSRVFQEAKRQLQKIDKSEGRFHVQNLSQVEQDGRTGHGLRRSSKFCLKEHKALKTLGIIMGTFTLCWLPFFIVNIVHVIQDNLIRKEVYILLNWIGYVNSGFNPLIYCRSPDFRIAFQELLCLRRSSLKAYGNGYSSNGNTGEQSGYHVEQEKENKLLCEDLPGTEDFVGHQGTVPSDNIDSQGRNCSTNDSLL
Chain of Ubiquitin carboxyl-terminal hydrolase 2 (Homo sapiens) (O75604 whole entry, looked up): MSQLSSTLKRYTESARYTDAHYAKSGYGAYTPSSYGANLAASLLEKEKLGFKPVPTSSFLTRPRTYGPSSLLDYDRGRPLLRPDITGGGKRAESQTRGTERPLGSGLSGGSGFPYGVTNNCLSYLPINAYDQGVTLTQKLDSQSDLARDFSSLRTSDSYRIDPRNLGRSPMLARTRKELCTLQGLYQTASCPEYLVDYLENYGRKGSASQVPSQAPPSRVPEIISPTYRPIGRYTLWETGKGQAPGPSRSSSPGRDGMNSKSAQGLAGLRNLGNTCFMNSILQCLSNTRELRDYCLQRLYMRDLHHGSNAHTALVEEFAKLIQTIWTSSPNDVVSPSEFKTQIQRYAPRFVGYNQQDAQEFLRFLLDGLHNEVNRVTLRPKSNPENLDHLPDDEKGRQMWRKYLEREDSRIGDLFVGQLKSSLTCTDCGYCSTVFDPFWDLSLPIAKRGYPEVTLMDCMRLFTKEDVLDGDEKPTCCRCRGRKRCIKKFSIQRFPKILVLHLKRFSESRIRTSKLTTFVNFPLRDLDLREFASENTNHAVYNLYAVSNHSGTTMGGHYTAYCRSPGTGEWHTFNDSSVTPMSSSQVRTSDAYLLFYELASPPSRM
Chain of DNA polymerase III PolC-type (Bacillus subtilis (strain 168)) (P13267 whole entry, looked up): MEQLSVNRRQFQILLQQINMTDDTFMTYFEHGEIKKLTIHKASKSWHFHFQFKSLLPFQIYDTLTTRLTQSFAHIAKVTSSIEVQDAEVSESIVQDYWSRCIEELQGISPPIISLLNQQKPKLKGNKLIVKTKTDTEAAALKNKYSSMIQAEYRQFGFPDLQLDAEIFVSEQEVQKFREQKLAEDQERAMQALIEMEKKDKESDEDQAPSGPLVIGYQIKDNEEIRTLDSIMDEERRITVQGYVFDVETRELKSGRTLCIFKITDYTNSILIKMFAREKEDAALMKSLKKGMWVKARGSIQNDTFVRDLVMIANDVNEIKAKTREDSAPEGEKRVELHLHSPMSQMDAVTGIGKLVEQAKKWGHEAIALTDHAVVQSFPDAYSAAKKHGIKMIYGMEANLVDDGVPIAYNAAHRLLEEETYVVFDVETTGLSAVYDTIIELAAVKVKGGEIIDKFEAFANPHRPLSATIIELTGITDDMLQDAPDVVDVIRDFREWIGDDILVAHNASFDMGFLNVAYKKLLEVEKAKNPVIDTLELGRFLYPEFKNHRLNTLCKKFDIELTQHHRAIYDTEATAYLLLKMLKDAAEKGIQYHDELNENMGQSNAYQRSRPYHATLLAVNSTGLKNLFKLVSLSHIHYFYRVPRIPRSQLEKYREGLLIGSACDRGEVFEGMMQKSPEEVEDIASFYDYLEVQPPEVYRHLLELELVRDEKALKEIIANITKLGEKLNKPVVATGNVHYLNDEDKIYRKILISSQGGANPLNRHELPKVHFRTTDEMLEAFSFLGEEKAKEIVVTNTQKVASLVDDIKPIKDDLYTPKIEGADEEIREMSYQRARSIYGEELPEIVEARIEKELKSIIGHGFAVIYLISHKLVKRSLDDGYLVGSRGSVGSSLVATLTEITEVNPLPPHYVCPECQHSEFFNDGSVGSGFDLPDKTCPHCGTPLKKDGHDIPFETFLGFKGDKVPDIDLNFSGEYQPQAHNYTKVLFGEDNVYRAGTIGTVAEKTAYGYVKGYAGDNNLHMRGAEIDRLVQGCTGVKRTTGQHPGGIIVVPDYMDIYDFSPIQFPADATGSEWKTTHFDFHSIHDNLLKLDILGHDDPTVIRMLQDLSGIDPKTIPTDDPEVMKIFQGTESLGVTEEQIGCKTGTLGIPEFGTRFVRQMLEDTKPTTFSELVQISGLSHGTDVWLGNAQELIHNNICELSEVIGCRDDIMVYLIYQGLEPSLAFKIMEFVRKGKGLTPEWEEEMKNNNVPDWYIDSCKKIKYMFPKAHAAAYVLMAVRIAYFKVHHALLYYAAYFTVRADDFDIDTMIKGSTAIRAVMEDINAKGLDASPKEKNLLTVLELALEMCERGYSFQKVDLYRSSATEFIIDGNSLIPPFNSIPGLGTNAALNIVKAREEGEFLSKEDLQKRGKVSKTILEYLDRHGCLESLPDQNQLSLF
Chain of M-phase phosphoprotein 8 (Homo sapiens) (Q99549 whole entry, looked up): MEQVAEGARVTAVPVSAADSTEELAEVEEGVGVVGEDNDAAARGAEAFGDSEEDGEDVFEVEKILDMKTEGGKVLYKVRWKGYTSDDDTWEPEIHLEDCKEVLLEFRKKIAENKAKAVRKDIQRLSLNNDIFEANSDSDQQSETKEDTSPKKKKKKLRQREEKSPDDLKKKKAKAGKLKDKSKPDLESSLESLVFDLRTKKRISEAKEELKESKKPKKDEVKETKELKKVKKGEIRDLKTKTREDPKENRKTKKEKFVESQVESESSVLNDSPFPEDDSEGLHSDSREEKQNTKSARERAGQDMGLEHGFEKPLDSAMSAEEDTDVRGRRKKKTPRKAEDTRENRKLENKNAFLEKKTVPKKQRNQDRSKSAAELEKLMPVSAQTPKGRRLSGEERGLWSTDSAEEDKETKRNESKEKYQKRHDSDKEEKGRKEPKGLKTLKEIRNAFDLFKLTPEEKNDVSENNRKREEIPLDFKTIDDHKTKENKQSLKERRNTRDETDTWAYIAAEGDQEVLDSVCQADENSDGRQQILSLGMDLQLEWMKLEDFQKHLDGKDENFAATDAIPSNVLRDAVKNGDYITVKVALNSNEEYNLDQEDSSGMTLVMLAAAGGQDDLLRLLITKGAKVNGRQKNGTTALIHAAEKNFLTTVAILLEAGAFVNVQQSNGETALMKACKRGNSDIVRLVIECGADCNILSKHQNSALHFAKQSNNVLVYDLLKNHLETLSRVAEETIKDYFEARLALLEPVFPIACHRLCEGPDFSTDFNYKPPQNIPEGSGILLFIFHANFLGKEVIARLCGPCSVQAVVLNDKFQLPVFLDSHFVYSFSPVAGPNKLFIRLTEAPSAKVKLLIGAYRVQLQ

Regarding `Clc1ccc(C(c2ccccc2Cl)C(Cl)Cl)cc1` (stereo not given), the Potency result in experiment [1], in experiment [2], in [4], in [5], in experiment [6] and in experiment [7] was “inactive” throughout. The Potency entry in [8], in experiment [10], in experiment [12], in experiment [13], in [15] and in [16] was “inactive” each time. Also, the compound was classed as inactive in experiment [3], in experiment [9], in [11] and in experiment [14].

Turning to `CN1CCN(CCCN2c3ccccc3Sc3ccc(Cl)cc32)CC1`, the Potency result in experiment [1], in experiment [2], in experiment [17], in experiment [7], in [8] and in experiment [18] was “inactive” in each case. Besides, the Potency result in experiment [15] is “inactive”. Also, the call in experiment [9], in experiment [11] and in [14] was inactive. The Potency in [16] is 25.1 µM (active) and 15 µM (active).

Turning to `CN1C(C(=O)Nc2ccccn2)=C(O)c2ccccc2S1(=O)=O`, the Potency entry in [1], in experiment [2], in experiment [4], in [19], in [5] and in experiment [6] was “inactive” throughout. Moreover, the Potency entry in experiment [7], in experiment [8], in experiment [12], in experiment [13], in experiment [18] and in [15] was “inactive” in each case. Moreover, in experiment [16], the Potency entry was “inactive”. The outcome in [3], in experiment [9], in experiment [11] and in experiment [14] was inactive.

In the case of `CN1CCN2c3ccccc3Cc3ccccc3C2C1` (stereo not given), the Potency entry in experiment [1], in experiment [2], in experiment [4], in [19], in experiment [5] and in experiment [6] was “inactive” each time. Besides, the Potency result in experiment [7], in experiment [8], in experiment [10], in experiment [12], in experiment [13] and in [18] was “inactive” throughout. Further, the Potency entry in [16] was “inactive”. Also, the outcome in experiment [3], in experiment [9], in experiment [11] and in experiment [14] was inactive.

In the case of `CN1C2CCC1CC(OC(=O)C(CO)c1ccccc1)C2` (stereo not given), the Potency result in experiment [1], in experiment [2], in experiment [4], in experiment [5], in experiment [6] and in experiment [8] was “inactive” each time. Moreover, the Potency result in [10], in experiment [20], in [12], in experiment [13] and in experiment [16] was “inactive” each time. For the same compound, the compound was called inactive in experiment [3], in [9] and in [11].

Take `NCCc1cnc[nH]1`: the Potency result in experiment [1], in experiment [2], in experiment [4], in experiment [5], in experiment [6] and in experiment [7] was “inactive” each time. Also, the Potency entry in [8], in experiment [10], in experiment [20], in experiment [12], in experiment [13] and in [18] was “inactive” in each case. Further, the Potency result in experiment [15] and in experiment [16] was “inactive” throughout. Also, the compound was called inactive in experiment [3], in experiment [9] and in experiment [11].

For `COc1ccccc1OCC(O)CN1CCN(CC(=O)Nc2c(C)cccc2C)CC1` (stereo not given), the Potency result in experiment [1], in experiment [2], in experiment [4], in experiment [19], in experiment [5] and in experiment [6] was “inactive” throughout. Moreover, the Potency result in [8], in experiment [20], in [12], in [13], in [18] and in experiment [15] was “inactive” throughout. In [16], the Potency result was “inactive”. Besides, the call in [3], in experiment [9] and in experiment [11] was inactive.

Turning to `Nc1nc2c(ncn2COC(CO)CO)c(=O)[nH]1`, the Potency entry in [1], in experiment [2], in [4], in experiment [5], in experiment [6] and in experiment [7] was “inactive” in each case. In addition, the Potency result in [8], in [10], in experiment [20], in experiment [12], in experiment [13] and in [18] was “inactive” throughout. Moreover, the Potency entry in [16] is “inactive”. The call in [3], in experiment [9], in experiment [11] and in experiment [14] was inactive.
